Results reported in PubChem BioAssay AID803 (The Scripps Research Institute Molecular Screening Center, 2007).
Among all 140,000 compounds or so, about 680 (0.49%) were called active. Many of the other results were omitted from the sample, so actives are more common in it than they were. Values without a mark were called inactive. Cut-off read from the data, not from the text of the source: active = activation above about 5% (passing the limit was not always enough); inactive = the rest.

Target: Galanin receptor type 2 (Homo sapiens) (UniProt O43603)
Assay: GALR2 receptor agonists, primary screen, cell-based (AID 803);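 note: 0% = vehicle buffer wells and 100% = reference agonist at full effect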
Settings: GALR2-expressing cells, agonist activation read-out; at 5.6 µM; hits give high values

Chain of Galanin receptor type 2 (Homo sapiens) (O43603 whole entry, looked up): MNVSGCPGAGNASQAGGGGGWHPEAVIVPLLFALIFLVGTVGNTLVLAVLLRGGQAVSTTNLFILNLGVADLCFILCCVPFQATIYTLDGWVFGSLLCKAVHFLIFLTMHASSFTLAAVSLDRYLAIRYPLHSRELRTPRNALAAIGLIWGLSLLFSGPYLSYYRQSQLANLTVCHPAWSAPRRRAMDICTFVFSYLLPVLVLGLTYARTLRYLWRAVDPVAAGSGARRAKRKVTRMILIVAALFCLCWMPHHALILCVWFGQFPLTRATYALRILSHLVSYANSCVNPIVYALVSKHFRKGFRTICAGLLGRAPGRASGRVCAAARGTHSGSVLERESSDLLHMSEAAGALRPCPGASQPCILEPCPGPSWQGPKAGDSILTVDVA

Row | Structure (SMILES) | activation
1 | Cc1ccc2nc(NC(=O)C3CCN(S(=O)(=O)c4ccc5c(c4)oc(=O)n5C)CC3)sc2c1 | -1.18%
2 | CC12CN3CC(C)(CN(C1)C3c1ccc(Cl)cc1Cl)C2=O (stereo not given) | -0.09%
3 | CC(=O)CCC(=O)c1ccc2ccccc2c1 | -2.23%
4 | CCN(c1ccccc1)S(=O)(=O)c1ccc(C(=O)Nc2nccs2)cc1 | -3.23%
5 | CCCc1cc(=O)[nH]c(SCC(=O)N2CCN(S(=O)(=O)c3ccc(C)cc3C)CC2)n1 | 2.71%
6 | CN(C)CCCn1c(N)c(C#N)c2nc(C#N)c(C#N)nc21 | 5.27%
7 | CCC(C)C(=O)Nc1cc([N+](=O)[O-])ccc1Cl (stereo not given) | -0.24%
8 | COc1cccc(C(=O)c2cc3ccc(O)cc3oc2=O)c1 | 2.29%
9 | Cc1ccc(S(=O)(=O)N2CCN(CC(=O)N/N=C/c3cc([N+](=O)[O-])ccc3Cl)CC2)cc1 | -0.78%
10 | CCOc1ccc2nc(NC(=O)c3cc([N+](=O)[O-])ccc3N3CCOCC3)sc2c1 | -0.53%
11 | Cc1sc2nc(COC(=O)C(NC(=O)c3ccc(Cl)cc3Cl)C(C)C)[nH]c(=O)c2c1C (stereo not given) | -1.47%
12 | CCOc1ccc(C(=O)Nc2cc(OC)ccc2OC)cc1 | -2.67%
13 | CCc1nnc(NC(=O)C2CC(=O)N(c3ccc4c(c3)OCCO4)C2)s1 (stereo not given) | 0.1%
14 | COc1ccc(C(=O)n2nc(-c3ccc(C)cc3)nc2N)cc1OC | -1.18%
15 | O=C(CSc1ncnc2scc(-c3ccccc3)c12)NCc1ccc2c(c1)OCO2 | -1.28%
16 | COc1ccc(C(=O)CN2C(=O)NC(C)(c3ccc(C)cc3)C2=O)cc1OC (stereo not given) | 10.3% (active)
17 | COc1cccc(/C=N/Nc2ncc(C(F)(F)F)cc2Cl)c1O | 0.04%
18 | O=C(Nc1ccccc1F)c1ccccc1-c1ccccc1 | -0.61%
19 | Cc1nn(-c2ccccc2)c(NC(=O)c2cccs2)c(-c2ccc(Cl)cc2)c1=O | -0.28%
20 | Cc1cccn2c(=O)c3cc(C#N)c(=O)n(CCCN4CCOCC4)c3nc12 | 2.81%
21 | OC(COc1cccc(OCC(O)CN2CCCC2)c1)CN1CCCC1 (stereo not given) | -0.12%
22 | O=C(NN1C(=O)C2C3C=CC(C3)C2C1=O)c1ccco1 (stereo not given) | -0.17%
23 | Cc1ccc(Cc2c(C)nc3nc(SCC(=O)NCCN4CCOCC4)nn3c2C)cc1 | 24.8% (active)

Row | Structure (SMILES) | activation
24 | Cc1cc(F)ccc1S(=O)(=O)N1CCCOC1CNC(=O)C(=O)NCCC1=CCCCC1 (stereo not given) | -0.65%
25 | O=C(CSc1ccccc1)Nc1cc(Cl)ccc1Oc1ccccc1 | -0.74%
26 | COC(=O)c1ccc(NC(=O)C(C)N2C(=O)c3ccccc3C2=O)cc1 (stereo not given) | 8.37% (active)
27 | N=C(N)SCc1cccc2ccccc12 | -1.3%
28 | Cn1ncc2c(NNC(=O)Cc3cccc4ccccc34)ncnc21 | 0.28%
29 | O=C(Nc1cccc(Cl)c1)Nc1ccccc1NS(=O)(=O)c1cccs1 | -0.87%
30 | Cc1ccc2sc(NNC(=O)c3ccc4c(c3)OCCO4)nc2c1C | -2.21%
31 | O=C(Nc1cccc(NC(=O)N2CCN(c3ccccc3)CC2)c1)N1CCN(c2ccccc2)CC1 | -2.65%
32 | O=C(Nc1ccccc1)/C(=C/c1ccc([N+](=O)[O-])cc1)NC(=O)c1ccccc1 | 5.48% (active)
33 | CCN(/N=C/c1ccc(N(C)C)cc1)c1nc2ccccc2[nH]1 | -1.85%
34 | Cc1ccccc1N(C(=O)Cc1cccs1)C(C(=O)NC1CCCCC1)c1cn(C)nc1C (stereo not given) | -0.31%
35 | Cc1ccc(-c2cc(N)on2)cc1 | -1.6%
36 | Cc1cc(C(=O)N/N=C/c2ccc(O)c([N+](=O)[O-])c2)c(C)n1-c1ccc(F)cc1 | 1.21%
37 | CCCCOc1ccc(C(=O)NN2CCN(C)CC2)cc1 | 0.08%
38 | CCC1C(=O)c2ccccc2N(C)C1=O (stereo not given) | -2.42%
39 | CN(C(=O)CSc1nnc(-c2n[nH]c3ccccc23)o1)c1ccccc1 | 0.05%
40 | Cn1c(=O)oc2cc(S(=O)(=O)N3CCC(C(=O)Nc4ccc(OC(F)(F)F)cc4)CC3)ccc21 | 9.92% (active)
41 | COc1ccc(C2CC(c3ccccc3)=NN2C(=O)c2ccc(Cl)c([N+](=O)[O-])c2)cc1 (stereo not given) | 4.95% (active)
42 | O=S(=O)(c1ccc(F)cc1)N1CCN(C(=S)NC2CCCC2)CC1 | -1.23%
43 | CCOc1ccc(NC(=O)COc2ccc(C(=O)NC3CCCc4ccccc43)cc2OC)cc1 (stereo not given) | -0.21%
44 | CCNS(=O)(=O)c1ccc(NC(=O)c2cncc(Br)c2)cc1 | -1.39%
45 | Cc1cccn2c(=O)c3cc(C#N)c(=NC(=O)c4cccnc4)n(CC4CCCO4)c3nc12 (stereo not given) | 7.52% (active)
